Sampled rows, rich in hits. Any-hit rate of the full collection: about 15%.
TDP1 cell noCPT = qHTS for Inhibitors of human tyrosyl-DNA phosphodiesterase 1 (TDP1): qHTS in cells in absence of CPT | DT40 Tdp1-/- hTDP1 cells, no CPT, ATP luminescence, 48 h | Potency, µM (titrated, usually from 46.2 µM), inactives show at the top dose activity change, negative = growth inhibition, hits mostly inhibitors | 15% of 420,000 active | AID 686978, 2013; further: nearly all actives have a fitted effect of over 55% in size
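Cells were dispensed at 400 per well, compounds added by pin tool, plates incubated ≥48 hr at 37 °C, then CellTiter-Glo added for 30 min at room temperature before luminescence reading. Line: DT40 Tdp1-/- complemented with hTDP1; camptothecin omitted.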
DT40 TDP1 CPT = qHTS for Inhibitors of human tyrosyl-DNA phosphodiesterase 1 (TDP1): qHTS in cells in presence of CPT; Potency, µM (highest dose often 46.2 µM), inactives show top-dose activity change, negative = growth inhibition, hits mostly inhibitors; chicken DT40 Tdp1-/-;hTDP1 cells + 20 nM CPT, ATP luminescence, 48 h; 12% of 420,000 active; AID 686979, 2013; further: nearly all actives have a fitted effect of over 55% in size
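Chicken DT40 Tdp1-/- cells complemented with human TDP1, 400 cells/well, exposed to compounds plus 20 nM camptothecin for at least 48 h at 37 C; viability read as ATP content by CellTiter-Glo luminescence.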
12-LOX inh = Primary qHTS assay for inhibitors of human arachidonate 12S-lipoxygenase (ALOX12): Round 2; Polyunsaturated fatty acid lipoxygenase ALOX12 (Homo sapiens), P18054; Potency, µM (highest dose often 108 µM), for inactives: at the highest dose activity change, negative = inhibition, most hits filed as inhibitors; purified 12hLO, xylenol orange hydroperoxide absorbance; 1.1% of 580,000 active
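Purified human 12hLO (150 nM final) in 25 mM Hepes, 0.01% Triton X-100, pH 7.0 was preincubated 15 min at room temperature with compound. Then 40 uM arachidonic acid was added, 30 min. Hydroperoxide was read by Fe-XO absorbance ratio 573/405 nm.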
ELG1 DNA repair = qHTS screen for small molecules that inhibit ELG1-dependent DNA repair in human embryonic kidney (HEK293T) cells expressing luciferase-tagged ELG1 | 2.3% of 330,000 active | AID 504467, 2011 | Potency, µM (titrated, usually from 46.1 µM), for the others: at the highest dose activity change, negative = inhibition, usual class: inhibitors | HEK293T ELG1-luciferase reporter, luminescence, 16 h; DNA damage induced by 5-fluorouridine; further: nearly all actives have a fitted effect of over 55% in size
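5-Fluorouridine DNA damage + compound/DMSO, 2,000 cells/well, 16 h, 37 °C/5% CO2. ONE-Glo, 30 min RT, luminescence. Readout = decrease in reporter signal.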
RORgamma inh = qHTS for inhibitors of ROR gamma transcriptional activity | Nuclear receptor ROR-gamma (Mus musculus), P51450 | AID 2551, 2010 | Drosophila S2 Gal4-RORgamma UAS-luciferase reporter, 20 h | 5.4% of 310,000 active | Potency, µM (highest dose often 53.6 µM), for the others: at the top dose activity change, negative = inhibition, hits mostly inhibitors; further: nearly all actives have a fitted effect of over 60% in size
Target sequence (P51450 whole entry, looked up, the tested form may be a part): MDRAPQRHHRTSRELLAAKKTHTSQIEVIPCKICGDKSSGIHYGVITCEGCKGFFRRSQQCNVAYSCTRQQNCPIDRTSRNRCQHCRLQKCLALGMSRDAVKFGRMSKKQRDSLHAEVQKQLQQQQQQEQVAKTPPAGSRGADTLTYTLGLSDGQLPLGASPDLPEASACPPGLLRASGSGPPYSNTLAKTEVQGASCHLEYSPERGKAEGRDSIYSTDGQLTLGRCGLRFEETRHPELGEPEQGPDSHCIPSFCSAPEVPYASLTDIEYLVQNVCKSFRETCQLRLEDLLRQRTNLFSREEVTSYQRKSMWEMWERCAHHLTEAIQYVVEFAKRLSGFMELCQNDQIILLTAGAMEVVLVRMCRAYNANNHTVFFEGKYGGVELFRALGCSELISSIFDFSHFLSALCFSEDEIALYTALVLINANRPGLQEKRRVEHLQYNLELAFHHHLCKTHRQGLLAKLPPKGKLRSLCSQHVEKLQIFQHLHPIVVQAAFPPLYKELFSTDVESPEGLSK
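Schneider cells (Drosophila), stable Gal4 DBD–ROR gamma + UAS-luc; 1 hr cmpd preincubation; Cu2+ induction 700 uM final; 20 hr ambient; luminescence.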
Gal4-VP16 FLuc = VP16 counterscreen qHTS for inhibitors of ROR gamma transcriptional activity; Drosophila S2 Gal4-VP16 UAS-luciferase, luminescence, 20 h; Potency, µM (series often up to 53.6 µM), for inactives: at the highest dose activity, negative = inhibition, usual class: inhibitors; 3.5% of 310,000 active; AID 2546, 2010;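 further: Gal4-VP16 expression switched on by copper sulfate through the metallothionein promoter; nearly all actives have a fitted effect of over 50% in size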
The depositor's hits bear a star; u = inconclusive; x = no result shown; ! = not active in a repeat; [ ] = remark or other dose. The call rests on the fitted dose curve; in most records, active means well fitted curve in the direction sought with a large enough effect; inconclusive means small, poorly fitted or top-dose-only effect, or another doubt; inactive means no such curve, though single readings can be large; an effect the other way counts as inactive or inconclusive. On the % scale 0 is the no-effect control and ±100 the full control effect; potency means the concentration at half of the fitted maximal effect.

SMILES	TDP1 cell noCPT	DT40 TDP1 CPT	12-LOX inh	ELG1 DNA repair	RORgamma inh	Gal4-VP16 FLuc
Cc1cccc(CCNC(=O)CCc2c(C)nc3c4c(C)cc(C)nc4nn3c2C)c1	-17%	u	-3%	x	x	x
NC(c1csc(NC(=O)Nc2ccccc2)n1)C1CCCCC1 (stereo not drawn)	15µM*	u	8%	x	x	x
O=C(NC(=S)Nc1cc(C(F)(F)F)ccc1N1CCOCC1)c1sc2ccccc2c1Cl	-25%	u	-2%	0%	2.2µM*	4µM*
N#CC1=C(N)Oc2cc(N)ccc2C1c1cccc(Br)c1 (stereo not drawn)	1.5µM*	2.9µM*	u	-25%	-21%	-15%
COc1ccc(N2CCN(C(=O)C3CCC(Cn4c(=S)[nH]c5ccccc5c4=O)CC3)CC2)cc1 (stereo not drawn)	23µM*	15µM*	-2%	u	3.5µM*	7.1µM*
CCCCOC(=O)n1c(SCC(=O)N(CC)CC)nc2ccccc21	u	21µM*	-17%	u	12%	-1%
Cc1nc2cccnc2n1C1CCN(S(=O)(=O)N(C)C)CC1	u	4%	-13%	x	x	x
Cc1cccc(CSc2ncc(Cl)c(C(=O)Nc3nc4ccc(F)cc4s3)n2)c1	-27%	-29%	-8%	x	x	x
O=[N+]([O-])/C=C\c1ccc(N2CCCC2)c(F)c1	2.6µM*	7.3µM*	x	u	u	-16%[10 µM]
CC(=O)NCCOc1ccc(C(=O)N2CCC3(CCNCC3)CC2)cc1	x	x	42%	x	x	x
Cc1ccc(CN2C(=O)CSCC2(C)C(=O)NCc2ccccc2)cc1 (stereo not drawn)	u	21µM*	1%	x	x	x
Cn1nc(C(C)(C)C)cc1C(=O)NCc1ccc(N2CCCC2=O)cc1	2.3µM*	3.3µM*	-3%	-22%	u	0.56µM*
COc1ccc(NCc2cccn2-c2nnc(N3CCC(C)CC3)s2)c(OC)c1	16µM*	u	-20%	x	x	x
Cc1ccc2nc(NC(=O)c3cccc(-c4cc5ccccc5oc4=O)c3)sc2c1	23µM*	15µM*	u	u	u	-8%
Cc1cc(C)cc(NC(=O)c2sc3nc4n(c(=O)c3c2C)N=C(c2ccc(F)cc2)CS4)c1	-26%	-17%	-18%	x	x	x
CCc1nn(C(C)C(=O)N2CCN(c3cccc(C(F)(F)F)c3)CC2)c(=O)c2cc3occc3n12 (stereo not drawn)	23µM*	u	0%	x	x	x
COc1cc(NC(=O)c2cccc(C)c2)ccc1NC(=O)c1cc2ccccc2o1	3.7µM*	u	5%	19%	u	13µM*
CCOC(=O)C(NC(=O)/C=C/c1ccc2cc(OC)ccc2c1)C(=O)OCC	x	x	-19%	x	x	x
Oc1cc2c(cc1O)C(c1ccccc1)CNCC2 (stereo not drawn)	26µM*!	u	u	x	-8%	2%
Cc1noc(C)c1-c1cc2cc(CN(C)C)oc2c(N2CCOCC2)n1	x	x	2%[176 µM]	x	x	x
COc1ccc(NC(=S)N(CCN2CCOCC2)Cc2cc3cc4c(cc3[nH]c2=O)OCO4)cc1	x	x	12%	u	0%	-11%
CN(C)C(=O)c1cccc(NC(=O)c2ccc(-c3ccccc3)cc2)c1	x	x	4%	x	x	x
O=C(NCC(c1cccs1)N1CCOCC1)c1ccccc1NS(=O)(=O)c1ccc(Br)cc1 (stereo not drawn)	15µM*	u	0%	-15%	u	-21%
CC1(C)CC(=O)C2=C(C1)OC(N)=C(C#N)C2c1ccc(C#N)cc1 (stereo not drawn)	x	x	-53%	x	x	x
O=C(Nc1ccc(Cl)c(S(=O)(=O)N2CCCCC2)c1)c1ccncc1	13µM*	15µM*	2%	u	x	x
SMILES	TDP1 cell noCPT	DT40 TDP1 CPT	12-LOX inh	ELG1 DNA repair	RORgamma inh	Gal4-VP16 FLuc
Cc1nc2ccc(NC(=O)c3nn(C(C)C)c(=O)c4ccccc34)cc2s1	u	u	-9%	u	9%	2%
CCc1nc2c(OCCC3CCCCC3)cccn2c1N(C)C(=O)COc1ccccc1	u	16µM*	u	x	x	x
CCC(C(=O)Nc1nnc(COC)s1)c1ccccc1 (stereo not drawn)	x	x	-4%	x	x	x
O=C1CCCN1CCCNCC1CCCCC1	x	x	47%	x	x	x
COc1ccc(C(c2nnnn2-c2ccc(OC)cc2)N2CCN(C/C=C/c3ccccc3)CC2)cc1 (stereo not drawn)	u	u	-21%	x	x	x
CCC(=O)N(CCC(c1ccc(C)cc1)c1ccco1)Cc1ccco1 (stereo not drawn)	23µM*	u	u	3%	24%	28%
Cn1c(=O)[nH]c(=O)c2c1nc(N(CCO)Cc1ccccc1)n2CCCc1ccccc1	u	26µM*	81%	-8%	18%	9%
CN1CCN(CCCNC(=O)c2cc3c(=O)n(C)c4ccccc4c3s2)CC1	12µM*	8.2µM*	15%	u	-34%	3%

Screening results deposited in PubChem by National Center for Advancing Translational Sciences (NCATS).
